Screening results deposited in PubChem by National Center for Advancing Translational Sciences (NCATS).
Mm-Cpn inhibitor: Inhibitors of TCP-1 ring complex (TRiC) of Methanococcus maripaludis (MmCpn): qHTS; Potency, µM (titrated, usually from 76.9 µM), inactives show top-dose activity, negative = inhibition, hits mostly inhibitors; purified Mm-Cpn ATPase, ADP Transcreener TR-FRET; Chaperonin Mm-Cpn (Methanococcus maripaludis); 330,000 tested, 0.031% active; note: potency is the fitted concentration of half-maximal effect; nearly all actives have a fitted effect of over 80% in size
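Measured: ADP formation by purified Mm-CPN. Conditions: 25 nM protein, 10 uM ATP, Tris pH 7.4 with Mg2+, K+ and DTT, 37°C for 30 min. Detection: Transcreener HTRF after 30 min at room temperature.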
VDR inhibitor: Inhibitors of the vitamin D receptor (VDR): qHTS. Vitamin D3 receptor (Homo sapiens), P11473. VDR-SRC2-3 peptide fluorescence polarization, 2 h. Potency, µM, for inactives: max response, negative = inhibition, usual class: inhibitors. 400,000 tested, 0.93% active. AID 504847, 2011; note: potency is the fitted concentration of half-maximal effect
Target sequence (P11473 whole entry, looked up): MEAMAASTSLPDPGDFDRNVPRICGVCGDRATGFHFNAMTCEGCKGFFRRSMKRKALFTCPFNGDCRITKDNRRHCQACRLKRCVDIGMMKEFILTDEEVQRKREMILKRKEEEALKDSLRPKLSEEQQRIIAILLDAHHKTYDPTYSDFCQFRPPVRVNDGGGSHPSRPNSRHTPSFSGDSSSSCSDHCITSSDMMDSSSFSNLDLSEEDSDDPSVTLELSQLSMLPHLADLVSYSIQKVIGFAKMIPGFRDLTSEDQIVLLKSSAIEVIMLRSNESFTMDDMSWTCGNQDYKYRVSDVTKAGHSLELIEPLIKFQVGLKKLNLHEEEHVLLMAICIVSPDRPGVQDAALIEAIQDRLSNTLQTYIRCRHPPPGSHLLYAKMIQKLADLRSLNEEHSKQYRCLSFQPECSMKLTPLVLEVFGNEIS
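After 23 nl compound addition and a short centrifugation, plates sat for 2 hours at ambient temperature; polarization of fluorescence then indicated loss of VDR binding to peptide SRC2-3.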
Sfp PPTase inh: qHTS Assay for Inhibitors of Bacillus subtilis Sfp phosphopantetheinyl transferase (PPTase); 4'-phosphopantetheinyl transferase ffp (Bacillus subtilis), Q9F4F7; Biochemical Sfp PPTase activity, qHTS; Potency, µM, for the others: largest response in the series, negative = inhibition, most hits filed as inhibitors; 310,000 tested, 3.5% active;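 note: the enzyme is Sfp with the accession as filed and its product quenches rhodamine fluorescence; potency is the fitted concentration of half-maximal effect; 0% = enzyme reaction without inhibitor and -100% = no enzyme wells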
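Step 1, compound plus 15 nM Sfp-PPTase, 15 min, room temperature. Step 2, add rhodamine-CoA (5 uM) and BHQ-2-YbbR (12.5 uM). Step 3, read 525/598 nm fluorescence at 0 and 30 min.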
CCT chaperon mod: High-Throughput Screening for Modulators of Cytosolic Chaperonin Activity | purified chaperonin ATPase assay, HTRF ADP detection, 30 min | AID 651819, 2012 | 360,000 tested, 0.3% active | activity change, % (test concentration not listed), hits read low; in the data active = activity change below about -30%
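We incubate TRiC, 40 or 20 nM final, with library compounds at 76 uM and 10 uM ATP for 30 min at 37 °C. ADP formed is detected with Transcreener HTRF reagents after 30 min at room temperature.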
PLK1 PBD block: qHTS for Inhibitors of PLK1-PDB (polo-like kinase 1 - polo-box domain): Primary Screen | Serine/threonine-protein kinase PLK1 (Homo sapiens), P53350 | Plk1 PBD binding of FITC phosphopeptide, fluorescence polarization | Potency, µM, for inactives: max response, negative = inhibition, actives largely listed as inhibitors | 360,000 tested, 2.8% active; note: potency is the fitted concentration of half-maximal effect; series mostly up to about 57 µM; nearly all actives have a fitted effect of over 65% in size
G9a inh: qHTS Assay for Inhibitors of Histone Lysine Methyltransferase G9a; Histone-lysine N-methyltransferase EHMT2 (Homo sapiens), Q96KQ7; G9a H3K9 monomethylation, AlphaScreen, 2 h; Potency, µM (highest dose often 102 µM), for the others: top-dose activity, negative = inhibition, usual class: inhibitors; 350,000 tested, 8.8% active; AID 504332, 2011; note: potency is the fitted concentration of half-maximal effect; nearly all actives have a fitted effect of over 75% in size
Target sequence (Q96KQ7 913-1193 limits assumed): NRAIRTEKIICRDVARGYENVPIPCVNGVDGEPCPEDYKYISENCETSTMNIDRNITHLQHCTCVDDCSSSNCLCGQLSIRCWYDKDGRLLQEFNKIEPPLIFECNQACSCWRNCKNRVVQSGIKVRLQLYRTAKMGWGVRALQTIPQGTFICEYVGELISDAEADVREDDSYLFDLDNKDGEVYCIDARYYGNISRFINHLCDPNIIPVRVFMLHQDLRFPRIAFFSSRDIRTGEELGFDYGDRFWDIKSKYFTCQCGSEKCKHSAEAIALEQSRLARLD
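Quantitative HTS format: methyltransferase activity on a biotin-tagged H3K9 peptide is measured by AlphaScreen, using a rabbit anti-monomethyl-H3K9 antibody with streptavidin donor and anti-IgG acceptor beads. Final levels are 20 nM enzyme, 500 nM peptide, 20 uM SAM; 2 h RT.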
* hit, by the source's call; ? = inconclusive; · = not tested or not shown; [ ] = another dose, or the depositor's remark. Rows were chosen to be rich in hits. Some 10% of all compounds tested hit in one or more screens of this group. Unless noted, calls come from the whole dose curve; as a rule, active = well fitted curve in the direction sought with a large enough effect; inconclusive = small, poorly fitted or top-dose-only effect, or another doubt; inactive = no such curve, though single readings can be large; an effect the other way counts as inactive or inconclusive. Unless noted, % is set by controls: 0 for no effect and ±100 for the full control effect.

SMILES | Mm-Cpn inhibitor | VDR inhibitor | Sfp PPTase inh | CCT chaperon mod | PLK1 PBD block | G9a inh
Cc1c(CN2CCCCC2)c(O)n(CCCO)c(=O)c1C#N | -2% | 20% | 11% | -3 | -5% | 45µM*
CCOC(=O)NNc1ccc2nonc2c1[N+](=O)[O-] | -2% | 35µM* | 20µM* | 0 | 8.4µM* | ·
O=C(NCc1n[nH]c(=S)n1-c1ccc(F)cc1)c1ccc(S(=O)(=O)N2CCOCC2)cc1 | -2% | -21% | 45µM* | -4 | ? | 14µM*
Clc1cc(NCc2cccs2)ccc1N1CCOCC1 | 2% | 8% | -6% | 0 | -9% | 11µM*
Cc1c(Cl)cccc1NC(=O)Nc1ccc2snnc2c1 | · | 26% | · | · | · | 4%[59 µM]
NC(N)=NC(N)=Nc1ccc2ccccc2c1 | -6% | -22% | -8% | 0 | -14% | 79µM*
N#Cc1c(SCC(=O)O)nc(N2CCCCC2)c2c1CCCC2 | -1% | -4% | 11% | 1 | -21% | -1%[12.7 µM]
CCCCC(CC)CNC(=O)c1ccc2c(=O)n(CCOC)c(=O)[nH]c2c1 (stereo not drawn) | · | -1% | · | · | · | 1%[59 µM]
O=c1nc(/C=C/c2cccn2-c2ccc([N+](=O)[O-])cc2)cc(C(F)(F)F)[nH]1 | 0% | -9% | ? | 2 | ? | ?
COc1ccc(CNc2nc(-c3ccc(OC)cc3)cc(C(F)(F)F)n2)cc1 | · | 3% | · | · | · | 80%[59 µM]
COc1ccc(Cl)cc1-c1n[nH]c(=S)n1Cc1ccccc1 | -8% | 6% | -1% | -1 | -10% | 3.2µM*
COc1cc2cc(C(=O)NC(C)c3cccc4ccccc34)c(N)nc2cc1OC (stereo not drawn) | · | · | · | 0 | -4% | ·
CCCCCCCCCCOc1cc(OCCCCCCCCCC)cc(N(CC(=O)O)CC(=O)O)c1 | · | 50µM* | -7% | · | · | ·
CCOc1cc2c(cc1/C=C/c1noc(C)c1[N+](=O)[O-])OC(C)C2 (stereo not drawn) | -1% | -8% | 12% | 0 | 40% | 45µM*
COc1ccc(-c2nnc(SC)o2)c(OC)c1 | -4% | -6% | -6% | -2 | -24% | 40µM*
Cc1ccc2oc(-c3ccc(Cl)c(NC(=O)c4ccc(-c5ccccc5[N+](=O)[O-])o4)c3)nc2c1 | · | -12% | · | · | · | -4%[59 µM]
COc1cccc(CNCc2ccco2)c1O | -5% | -6% | ? | 2 | 5% | ·
CN1CCN(c2ccc(Cl)cc2NS(=O)(=O)c2ccccc2Cl)CC1 | 0% | -3% | -10% | -2 | 27µM* | ?
O=C(CN1C(=O)C(c2ccc(F)cc2)=NC12CCCCCC2)Nc1ccc(F)c(Cl)c1 | · | 0% | · | · | · | 0%[59 µM]
CN(C)/C=N/C(=S)Nc1ccc(Cl)c(Cl)c1 | 0% | ? | -2% | 3 | 24µM* | ?
CCOC(=O)COn1c(=O)c(-c2ccco2)[n+]([O-])c2ccccc21 | -3% | -16% | 25µM* | 0 | -23% | 10µM*
CSc1nc2c(c(=O)[nH]c(=O)n2C)n1CCCc1ccccc1 | 0% | -3% | 4% | -1 | -22% | 71µM*
CC(=O)Nc1ccc(S(=O)(=O)N2CCC(N3CCCCCC3)CC2)cc1 | 0% | 12% | 15% | 1 | 3% | 40µM*
Cc1c2cnn(-c3ccccc3)c(=O)c2c(C)n1C(C)C(=O)Nc1ccccc1C(F)(F)F (stereo not drawn) | · | 8% | · | · | · | -19%[59 µM]
N#CC1=C(S)N(c2ccccc2)C(c2ccc(-c3ccc(Cl)c(Cl)c3)o2)NC1=O (stereo not drawn) | -4% | 56µM* | 35µM* | -4 | ? | ?
SMILES | Mm-Cpn inhibitor | VDR inhibitor | Sfp PPTase inh | CCT chaperon mod | PLK1 PBD block | G9a inh
CC(OC(=O)c1cccc(S(=O)(=O)N2CCCCCC2)c1)C(=O)Nc1ccc(S(N)(=O)=O)cc1 (stereo not drawn) | 0% | 5% | · | 0 | -3% | 50µM*
C/C=C/C1=Cc2ccccc2C(CC(=O)OC)N1C(=O)OC (stereo not drawn) | · | · | 9% | · | · | ·
CCCNC(=O)c1ccccc1NC(=O)c1ccccc1N(C)S(C)(=O)=O | -5% | 11% | 6% | -2 | -4% | ?
CC[C@@]12CCCN3CCc4c(n(c5ccccc45)[C@](O)(C(=O)OC)C1)C32 (stereo partly drawn) | · | 1% | 18% | · | · | -26%[2.33 µM]
O=S(=O)(CS(=O)(=O)c1ccccc1)c1ccccc1 | · | -8% | · | 0 | -6% | ·
O=S(=O)(Nc1nc2ccccc2nc1Cl)c1ccccc1 | -7% | -27% | 17% | 0 | 3% | 40µM*
O=c1c(O[C@@H]2O[C@H](CO)[C@H](O)[C@H](O)[C@H]2O)c(-c2ccc(O)c(O)c2)oc2cc(O)cc(O)c12 | -3% | · | 0% | · | · | 13µM*
CNC(=O)[C@H]1O[C@@H](n2cnc3c(N)ncnc32)[C@H](O)[C@@H]1O | · | 3% | 14% | · | · | 37%[59 µM]
O=C(Oc1nsnc1N1CCOCC1)N(c1ccccc1)c1ccccc1 | 0% | 8% | 11% | -1 | 0% | 8%[2.33 µM]
COc1cc(/C=C2\SC(=O)N(CCN)C2=O)ccc1OS(=O)(=O)c1cc(C)ccc1C | -1% | -4% | -51% | -2 | -17% | 28µM*
COCCn1c(SCC(=O)Nc2cccc(C)c2C)nc2c(oc3ccccc32)c1=O | · | -12% | · | · | · | 13%[59 µM]
CC(=O)Nc1ccc(-c2csc(NNC(=O)c3ccccc3)n2)cc1 | -10% | 10% | 18µM* | -1 | -12% | -2%
O=C(NCCCCc1ccccc1)c1cccc(NC(=O)C2CC2)c1 | · | 79µM* | · | -1 | 19µM* | ·
CCOc1ccccc1CNS(=O)(=O)c1ccc2[nH]c(=O)ccc2c1 | · | -5% | · | · | · | 1%[59 µM]
COc1cc(S(=O)(=O)N2CCOCC2)ccc1NC(=O)COC(=O)CC12CC3CC(CC(C3)C1)C2 | -1% | 11% | 5% | 2 | 2% | 1.4µM*
Brc1ccc(-c2csc(NNC3=NCCCCC3)n2)cc1 | -2% | ? | 50µM* | 2 | ? | 13µM*
CO[C@H]1COC(=O)[C@H](C)COC(=O)[C@@H](Cc2ccccc2)NC(=O)C/C=C\[C@H]1C | · | · | -12% | · | · | ·
CCCNC(=O)OC[C@H]1O[C@@H](CCO/N=C2/C[C@@H](O)[C@@H](O)[C@@H]3[C@@H]4C(=O)N(CC)C(=O)[C@H]4CC[C@@H]23)C=C[C@@H]1Oc1ccc(OC)cc1 | · | · | 7% | · | · | ·
COc1ccc(-c2csc(NC(=O)CSc3nc(C)nc4sc(C(=O)O)c(C)c34)n2)cc1 | 1% | 31% | -4% | -1 | 19µM* | ·
CN1CC(=O)NC1=NC(=O)c1cc(F)c(F)cc1Cl | 0% | -21% | -21% | -4 | 1% | 32µM*
